Bioassay records (PubChem BioAssay)
Most compounds without a hit are left out; they make up all but 4.7% or so of the library.
GDH-TPI counter – GDH-TPI coupled enzyme inhibition counter-screen. actives 1.2% (n = 360,000). GDH-TPI coupled enzyme counterscreen, NADH absorbance. inhibition, % at 4.8 µM;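 also: 0% = DMSO wells and 100% = wells lacking the enzyme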
RecA splice inh – inhibitors of M. tuberculosis RecA intein splicing; AID 2221; cell-free RecA intein splicing, fluorescence; inhibition, % (concentration not given with the values); P9WHJ3; actives 0.75% (n = 290,000); in the data active = inhibition above about 30%;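 also: 0% = vehicle wells and 100% = reference inhibitor control wells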
VHR inh abs – DUSP3 (human) phosphatase inhibition. inhibition, % at 13.3 µM. actives 0.52% (n = 290,000). recombinant VHR phosphatase, pNPP absorbance; in the data active = inhibition above about 50%
Target sequence (P51452 whole entry, looked up): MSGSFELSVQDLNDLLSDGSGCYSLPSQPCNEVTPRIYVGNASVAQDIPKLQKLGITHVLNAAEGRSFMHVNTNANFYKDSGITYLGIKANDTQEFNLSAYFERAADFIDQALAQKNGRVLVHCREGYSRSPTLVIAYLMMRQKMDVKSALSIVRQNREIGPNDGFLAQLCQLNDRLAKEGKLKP
3CLpro inhibitor – SARS-CoV 3CLpro protease inhibition; recombinant SARS-CoV 3CLpro, quenched FRET peptide cleavage; inhibition, % at 6 µM; AID 1706; actives 0.14% (n = 290,000); P0C6X7; in the data active = inhibition above about 12%
CCHF vOTU inh – CCHFV vOTU protease inhibition; inhibition, % at 11.5 µM; Pep-AMC fluorescence; actives 0.55% (n = 370,000); AID 651958; also: 0% = vehicle wells with enzyme and 100% = no enzyme wells
FBA Mtb inh – inhibits M. tuberculosis FBA enzyme. purified M. tuberculosis FBA, fluorescence read-out. P9WQA3. actives 2.3% (n = 360,000). inhibition, % at 1 µM; in the data active = inhibition above about 27%;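 also: 0% = vehicle and 100% = reference inhibitor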
Target sequence (P9WQA3 whole entry, looked up): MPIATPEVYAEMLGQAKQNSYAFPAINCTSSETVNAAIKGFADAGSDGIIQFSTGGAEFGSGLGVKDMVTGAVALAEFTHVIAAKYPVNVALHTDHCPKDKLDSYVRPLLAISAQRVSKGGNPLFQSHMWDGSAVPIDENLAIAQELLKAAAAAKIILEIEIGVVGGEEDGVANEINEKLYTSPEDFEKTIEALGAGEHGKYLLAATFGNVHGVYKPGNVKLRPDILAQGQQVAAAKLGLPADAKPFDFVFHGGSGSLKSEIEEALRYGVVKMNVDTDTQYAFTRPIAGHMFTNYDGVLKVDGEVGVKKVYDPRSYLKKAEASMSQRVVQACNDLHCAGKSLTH
* marks the source's active call; other numbers are inactive results; i = inactive; . = not tested or not shown; + = active, no number. Rule as the data show it, unless noted: active = inhibition above about 30%; inactive = the rest.

SMILES	GDH-TPI counter	RecA splice inh	VHR inh abs	3CLpro inhibitor	CCHF vOTU inh	FBA Mtb inh
CCOC(=O)C1=CCC(c2cccc(C)c2)N(S(=O)(=O)c2ccc(C)cc2)C1 (stereo unspecified)	.	.	.	.	7.1	-0.6
O=C(COC(=O)c1ccccc1Br)NCCC1=CCCCC1	-1.9	3.1	5.3	5.3	-0.7	-0.4
O=C(O)c1ccccc1N=Nc1ccc(O)cc1	35.8*	-1.8	.	.	14.2	-5.7
Oc1ccc2ccccc2c1C1Nc2cccc3cccc(c23)N1	-2.1	-2.0	6.5	-4.1	.	-6.4
N#Cc1c(-c2ccco2)cc(-c2ccccn2)nc1N	14.9	-25.9	-4.6	-6.0	-124.4	193.8*
COc1cc(NC(=O)COn2nnc3ccc(S(C)(=O)=O)cc32)cc(OC)c1	-4.4	2.2	4.7	6.4	7.2	-0.7
Cc1cc(NC(=O)Cc2cn(C)c3ccccc23)ccc1Oc1cccnc1	.	.	.	.	-3.7	.
NS(=O)(=O)c1ccc(N/N=C/c2ccc(C(=O)O)cc2)c([N+](=O)[O-])c1	66.7*	0.7	12.5	-0.4	16.8	-19.7
CN(Cc1c(O)ccc2c1oc(=O)c1ccccc12)C1CCCCC1	16.8	-4.1	8.5	1.5	18.0	1.4
O=C(O)c1cc2c(s1)-c1ccccc1CC2	51.9*	0.0	-7.2	4.3	-67.2	190.8*
Cc1cccc(N/N=C/c2c(O)[nH]c(=S)[nH]c2=O)c1	5.3	-0.3	.	.	-1.6	0.4
CCOc1c(C(N)=O)c(-c2ccccc2)c2c(=O)[nH]c3ccccc3n12	14.3	0.9	14.7	6.5	-0.6	112.2*
Cc1ccccc1-n1ncc(C(C)NS(=O)(=O)c2ccccc2Cl)c1C (stereo unspecified)	-7.3	4.4	9.2	2.0	9.2	-1.6
COc1ccc(CC(=O)N2CCN(C(=O)c3ccc4nc(C)n(C5CCCC5)c4c3)CC2)cc1	.	.	.	.	-6.7	.
O=C(O)C/C(=C\c1cccc(NC(=O)c2ccccc2Cl)c1)c1nc2ccccc2s1	22.5	0.8	-3.9	0.8	25.9	7.4
O=c1[nH]c(/C=C\c2cccnc2)c([N+](=O)[O-])c(=O)[nH]1	-4.4	1.5	3.6	-6.0	14.7	0.1
O=C(O)c1ccc(N/N=C/c2cccc3nccnc23)cc1	45.6*	.	-11.7	4.3	2.7	-3.9
CC1CN(c2ccc([N+](=O)[O-])c(NCCOc3ccccc3)c2)CC(C)N1 (stereo unspecified)	14.3	2.5	51.5*	-8.5	-3.2	-10.6
CC1(C)CC(=O)C2=C(C1)OC(N)=C(C#N)C2c1cccc(OC(=O)c2ccco2)c1 (stereo unspecified)	2.6	-2.3	1.8	5.0	9.4	1.1
O=c1c2ccccc2nc(/C=C/c2ccc(O)cc2)n1CCc1ccccc1	11.2	-3.0	11.1	2.5	-7.4	5.9
CCC1CN(C(=O)NCc2cccc(OC)c2)c2cc(Cl)ccc2O1 (stereo unspecified)	3.5	0.9	-37.7	4.7	6.0	-2.4
N#CC(C(=O)Nc1ccc(Cl)c(Cl)c1)=C1Nc2ccccc2N1	32.5*	-0.5	8.1	5.8	7.1	6.8
Cc1ccc(S(=O)(=O)N2C[C@H]3C(=O)C[C@@H](c4ccc(Cl)cc4)N(S(=O)(=O)c4ccc(C)cc4)[C@H]3C[C@H]2c2cccc3ccccc23)cc1	.	.	.	.	23.2	3.1
CCCC(=O)Nc1c2c(nn1-c1cccc(C)c1C)CS(=O)(=O)C2	-4.4	-1.7	13.3	-2.0	-1.9	-0.2
O=C(C1CCC(=O)N(C2CCCC2)C1)N1CCC(Oc2ccccc2Cl)CC1 (stereo unspecified)	-2.8	-1.1	22.5	-4.5	-6.1	0.6
SMILES	GDH-TPI counter	RecA splice inh	VHR inh abs	3CLpro inhibitor	CCHF vOTU inh	FBA Mtb inh
O=C(O)c1ccc(/C=N\Nc2ccc(S(=O)(=O)N3CCOCC3)cc2[N+](=O)[O-])cc1	0.5	-0.9	23.9	6.8	9.5	3.7
O=[N+]([O-])c1cccc(/C=N/N=C\c2ccccc2)c1	5.6	0.7	59.7*	-4.3	-3.1	0.4
Cn1c2ccsc2c2ncn(Cc3ccccc3F)c(=O)c21	7.3	.	.	.	-229.4	+
CCOC(=O)C(C)Sc1ncnc2c1nnn2-c1ccc(F)cc1 (stereo unspecified)	5.1	36.9*	7.1	-4.1	-5.7	1.1
Cc1ccc(C(=O)CCC(=O)OCC(=O)NNC(=O)c2ccccc2Cl)cc1	4.8	.	.	.	-4.2	-3.6
NC(N)=NS(=O)(=O)c1ccc(NC(=S)NC(=O)/C=C/c2ccco2)cc1	56.8*	-0.9	-3.8	0.9	-15.7	-4.8
Cc1ccc(NC(=O)C2CCCN(S(=O)(=O)c3c(C)noc3/C=C/N(C)C)C2)c(C)c1 (stereo unspecified)	35.9*	-3.6	12.3	-0.3	-3.8	-1.7
CC(Sc1nc(-c2ccco2)nc2c1c(=O)n(C)c(=O)n2C)C(=O)O (stereo unspecified)	32.1*	-0.8	21.3	0.8	9.0	-2.2
Cc1ccccc1NC(=O)C(C)Sc1nnc(-c2ccncc2)n1CC1CCCO1 (stereo unspecified)	3.0	-0.2	-8.1	1.8	8.0	4.3
Cc1ccc(NC(=O)C2CCN(c3nnc(-n4cccc4)s3)CC2)c(C)c1	.	.	.	.	2.4	.
Nc1c(S(=O)(=O)c2cc(Cl)ccc2Cl)c2nc3ccccc3nc2n1CCN1CCOCC1	19.7	-4.8	24.3	-1.1	-11.8	13.4
Nc1c(C(=O)OCC(=O)NCc2ccccc2)[nH]c(=O)[nH]c1=O	9.9	-6.4	21.7	6.3	11.3	5.3
COc1ccc(-c2nnc(SCc3ccc(C(=O)O)cc3)n2C)cc1OC	1.5	-5.4	8.8	2.0	-8.9	-4.8
COc1cc(OCc2ccccc2)c2c(CCC(=O)O)cc(=O)oc2c1	21.6	.	.	.	-287.6	+
CC(=O)Nc1c2c(nn1-c1ccccc1C)CSC2	-4.3	1.0	57.5*	-2.7	13.3	0.2
CCN(CC)c1ccc(-c2nnc(SCC(=O)N(CCOC)c3c(N)n(CC(C)C)c(=O)[nH]c3=O)o2)cc1	47.2*	0.5	.	.	13.6	-1.8
CCc1cc(=O)oc2c3c(cc(OCC(=O)NCc4ccco4)c12)OC(C)(C)CC3	22.6	7.1	20.6	6.1	.	154.4*
O=C(NCC(=O)N(c1ccccc1)C(C(=O)NC1CCCCC1)c1cccnc1)c1cccs1 (stereo unspecified)	-2.5	0.1	52.0*	3.9	5.5	0.4
Cc1cc(=O)oc2cc(OCC(=O)NC3(C#N)CCCCC3)c(Cl)cc12	14.8	.	.	.	-21.2	22.1
COc1ccc(/C=N/N=C/c2ccc(OC)c(OC)c2)cc1OC	9.2	0.2	7.2	3.6	2.4	-0.1
